# Results taken from PubChem BioAssay (NCATS).
# Values joined by “and” are separate entries in the source; they are usually repeats but may differ in a detail not shown here. Equal entries are not always repeated. Results filed as inconclusive are left out. Where a call stands in place of a potency, no number is given. A number with no mark means an inactive call. Active and inactive are the calls of the source. The call rests on the fitted dose curve; in most records, active means well fitted curve in the direction sought with a large enough effect; inconclusive means small, poorly fitted or top-dose-only effect, or another doubt; inactive means no such curve, though single readings can be large; an effect the other way counts as inactive or inconclusive.
# Key:
# [1] = target: Cellular tumor antigen p53 (Homo sapiens) (UniProt P04637); experiment: Primary qHTS for small molecule compounds that upregulate eGFP-tagged delta133p53alpha (in N-terminal) cells. (AID 2060322); details: NCI-H358 eGFP-delta133p53alpha fluorescence, 24 h; activation: active compounds read high; further: nearly all actives have a fitted effect of over 75% in size; on activation: series mostly up to about 56 µM
# Cellular tumor antigen p53 (Homo sapiens), sequence (P04637 whole entry, looked up): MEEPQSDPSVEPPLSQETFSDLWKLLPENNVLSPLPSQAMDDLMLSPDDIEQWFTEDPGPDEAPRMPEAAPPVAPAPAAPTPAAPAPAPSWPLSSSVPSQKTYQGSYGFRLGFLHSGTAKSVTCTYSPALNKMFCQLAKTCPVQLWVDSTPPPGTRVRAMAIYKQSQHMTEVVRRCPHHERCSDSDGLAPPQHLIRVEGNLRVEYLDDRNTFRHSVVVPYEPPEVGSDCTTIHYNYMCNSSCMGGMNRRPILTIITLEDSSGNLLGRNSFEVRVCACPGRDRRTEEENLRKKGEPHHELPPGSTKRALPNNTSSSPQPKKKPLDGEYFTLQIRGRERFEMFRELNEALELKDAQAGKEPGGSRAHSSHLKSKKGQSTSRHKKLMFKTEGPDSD
# Procedure, shortened: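 NCI-H358 cells pre-induced 24 h with 10 ng/ml doxycycline to express N-terminal eGFP-delta133p53alpha, then dosed 24 h at 37C without doxycycline; fixed, Hoechst-stained, GFP intensity by laser scanning cytometry, normalized to DMSO (0%) and 57.5 uM 5-azacytidine (100%).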
# [2] = BET inhibitor-based combinations targeting novel dependencies in MECOM-rearranged (r) AML: SET-2 cell line (AID 2202231); details: SET-2 AML cells viability, CellTiter-Glo luminescence, 48 h; viability: active compounds read low, concentration not given here; further: nearly all actives have a fitted effect of over 35% in size
# Procedure, shortened: (§1)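 A 48 hr incubation preceded viability reading by CellTiter-Glo, with 15 min room-temperature development. Dose series had 11 points; normalization used DMSO and empty wells; AUC was computed and mean-centered per line as Z-AUC.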
# [3] = BET inhibitor-based combinations targeting novel dependencies in MECOM-rearranged (r) AML: MV-4-11 cell line (AID 2202233); further: nearly all actives have a fitted effect of over 45% in size
# Procedure, shortened: (§2)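 Each compound is tested in an 11-point concentration series against 500 seeded cells/well for 48 hr. The luminescent viability signal is normalized to DMSO and blank wells, then reduced to AUC and a cell-line-centred Z-AUC.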
# [4] = BET inhibitor-based combinations targeting novel dependencies in MECOM-rearranged (r) AML: HNT-34 cell line (AID 2202234); further: nearly all actives have a fitted effect of over 35% in size
# Procedure, shortened: as §2
# [5] = BET inhibitor-based combinations targeting novel dependencies in MECOM-rearranged (r) AML: UCSD-AML1 cell line (AID 2202235); further: nearly all actives have a fitted effect of over 40% in size
# Procedure, shortened: as §2
# [6] = BET inhibitor-based combinations targeting novel dependencies in MECOM-rearranged (r) AML: AML-191 cell line (AID 2202236; further: nearly all actives have a fitted effect of over 35% in size)
# Procedure, shortened: as §1
# [7] = BET inhibitor-based combinations targeting novel dependencies in MECOM-rearranged (r) AML: AML-194 cell line (AID 2202237; further: nearly all actives have a fitted effect of over 40% in size)
# Procedure, shortened: as §1
# Potency means the concentration at half of the fitted maximal effect.
Compound,activation [1],viability [2] [%],Potency [3],Potency [4],Potency [5],Potency [6],Potency [7],Potency [2],Potency [1]
CCN(c1ccccc1)c1cc(NC)[n+](C)c(C)n1,3.67%,117,inactive,inactive,inactive,inactive,inactive,–,–
CCCC1OC2C[C@@H]3[C@H]4CCC5=CC(=O)C=C[C@]5(C)[C@H]4C(O)C[C@]3(C)[C@]2(C(=O)CO)O1 (stereo partly specified),16.2%,98.3,20.9 µM (active),–,inactive,0.0295 µM (active),–,–,–
NS(=O)(=O)c1cccc2c1C(=O)c1cccc(O)c1C2=O,-16%,–,0.332 µM (active),1.86 µM (active),–,2.35 µM (active),2.63 µM (active),2.95 µM (active),–
C#CCN[C@@H]1CCc2ccccc21,-13.4% and -11.3%,116,inactive,inactive,inactive,inactive,inactive,–,–
Nc1ncnc2ccccc12,22.8%,115,inactive,inactive,inactive,inactive,inactive,–,–
c1cc(CN2CCCNCCNCCCNCC2)ccc1CN1CCCNCCNCCCNCC1,39.7%,87.5,inactive,inactive,inactive,inactive,inactive,–,–
O=[N+]([O-])c1cn2c(n1)OC[C@@H](OCc1ccc(OC(F)(F)F)cc1)C2,9.64%,111,inactive,inactive,inactive,inactive,inactive,–,–
O=C1NCCc2[nH]c(-c3ccncc3)cc21,–,–,1.86 µM (active),3.32 µM (active),2.63 µM (active),1.66 µM (active),2.63 µM (active),3.72 µM (active),7.69 µM (active)
CN1CCN2c3ncccc3Cc3ccccc3C2C1 (stereo unspecified),-22.2%,102,inactive,inactive,inactive,inactive,inactive,–,–
CC(C)(C)COc1ccc(-n2cc(C(=O)O)cn2)cc1C#N,-16.6%,95.2,inactive,inactive,–,–,inactive,–,–
O=C(O)c1ccc(-c2c[nH]c3ncc(-c4ccccc4)cc23)cc1C1CCCC1,-17.5%,89.8,2.95 µM (active),–,inactive,–,–,–,–
CC(Oc1ccc(O)cc1)(P(=O)(O)O)P(=O)(O)O,-17.7%,109,inactive,inactive,inactive,inactive,inactive,–,–
CC1CNc2c(cccc2S(=O)(=O)N[C@@H](CCCN=C(N)N)C(=O)N2CC[C@@H](C)C[C@@H]2C(=O)O)C1 (stereo partly specified),8.55%,116,inactive,inactive,inactive,inactive,inactive,–,–
CC[C@H](C=C[C@@H](C)[C@H]1CC[C@H]2[C@@H]3CC=C4C[C@@H](O)CC[C@]4(C)[C@@H]3CC[C@]12C)C(C)C,-9.05%,107,inactive,inactive,inactive,inactive,inactive,–,–
CCC[C@H](N[C@@H](C)C(=O)N1[C@@H]2CCCC[C@H]2C[C@H]1C(=O)O)C(=O)OCC,-22.1%,110,inactive,inactive,inactive,inactive,inactive,–,–
COc1cc2nccc(Oc3ccc(NC(=O)Nc4ccc(F)cc4F)c(F)c3)c2cc1OC,5.39%,108,0.0934 µM (active),1.66 µM (active),2.09 µM (active),–,–,–,–
CCN(CC)CCCCNc1ncc2c(n1)N(C)C(=O)N(c1c(Cl)c(OC)cc(OC)c1Cl)C2,-7.31%,–,14.8 µM (active),10.5 µM (active),–,–,–,18.6 µM (active),–
